Compound activity: PubChem, National Center for Advancing Translational Sciences (NCATS)
Most compounds without a hit are left out; they make up all but 7.9% or so of the library.
HT1080NT lethal = qHTS for induction of synthetic lethality in tumor cells producing 2HG: qHTS for the HT-1080-NT fibrosarcoma cell line; HT-1080-NT fibrosarcoma viability, CellTiter-Glo ATP luminescence, 48 h; Potency, µM (top dose mostly 46.1 µM), without a hit: top-dose activity, negative = less viability, most hits filed as cytotoxic; 360,000 compounds, 1.6% hits;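 note: NT is the 2HG producing partner of a matched IDH1 knockdown line; 0% = DMSO-treated cells and -100% = media-only wells without cells; nearly all actives have a fitted effect of over 55% in size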
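HT-1080-NT; 750 cells/well; 5% FBS RPMI; 48 h compound, 37 degrees C; CellTiter-Glo luminescence; curve fitting and curve-class assignment.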
SW480 rerep = A quantitative high throughput screen for small molecules that induce DNA re-replication in SW480 colon adenocarcinoma cells | SW480 DNA re-replication, Hoechst DNA content imaging, 48 h | Potency, µM (highest dose often 46.1 µM), without a hit: at the highest dose re-replication activation, most hits filed as activators | 340,000 compounds, 1.8% hits; note: % of control where 0% means no effect; nearly all actives have a fitted effect of over 55% in size
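Hoechst fluorescence of nuclei (405 nm excitation, 500-530 nm emission) measured by plate-scanning imager after 48 hr compound exposure at 37 C; re-replication scored as increased number of nuclei with elevated intensity.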
HT1080 IDH1KD tx = qHTS for induction of synthetic lethality in tumor cells producing 2HG: qHTS for the HT-1080-IDH1KD cell line | 360,000 compounds, 2% hits | Potency, µM (titrated, usually from 46.1 µM), without a hit: top-dose activity, negative = toxicity, most hits filed as cytotoxic | HT-1080 IDH1 knockdown viability, ATP luminescence, 48 h;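 note: 0% = DMSO wells and -100% = cell-free medium wells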
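Knockdown cells (IDH1KD HT-1080) received compounds 2 h after plating at 750 cells/well and were kept 48 h at 37 °C in 5% FBS RPMI. A CellTiter-Glo luminescence read gave % activity for curve fitting.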
MCF10A rereplic = A quantitative high throughput screen for small molecules that induce DNA re-replication in MCF 10a normal breast cells | AID 624296, 2012 | 350,000 compounds, 2.9% hits | MCF 10A DNA re-replication, Hoechst nuclear intensity, 48 h | Potency, µM (titrated, usually from 46.1 µM), for inactives: top-dose activity, positive = re-replication, hits mostly activators; note: % of control where 0% means no effect; nearly all actives have a fitted effect of over 50% in size
KB-3-1 cytotox = qHTS assay for MDR1-selective chemotherapeutics: Primary screen using the parental adenocarcinoma cell KB-3-1. AID 1347075, 2019. 400,000 compounds, 1.4% hits. Potency, µM (titrated, usually from 46.1 µM), usual class: cytotoxic. KB-3-1 viability, CellTiter-Glo ATP luminescence, 72 h; note: % is set by controls: 0 for no effect and ±100 for the full control effect; nearly all actives have a fitted effect of over 60% in size
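Viability of parental KB-3-1 cells, measured by CellTiter-Glo luminescence, followed a 72 h incubation at 37 °C with pinned compounds in phenol-red-free DMEM containing 10% FBS.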
KB-V1 cytotox = qHTS assay for MDR1-selective chemotherapeutics: Primary screen using the drug-selected MDR subline cells KB-V1 | KB-V1 MDR cells viability, CellTiter-Glo, 72 h | Potency, µM (top dose mostly 46.1 µM), hits mostly cytotoxic | 400,000 compounds, 3.4% hits; note: % is set by controls: 0 for no effect and ±100 for the full control effect; nearly all actives have a fitted effect of over 60% in size
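Cells of the MDR subline KB-V1 are plated, dosed with compound at multiple concentrations, and incubated 72 h at 37 degrees C; CellTiter-Glo is then added and luminescence read after 10 min.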
An asterisk follows results filed as active; i = inactive; ? = inconclusive; . = not tested or not shown; [ ] = dose if it differs, or a comment. Calls come from the whole dose curve; as a rule, active = well fitted curve in the direction sought with a large enough effect; inconclusive = small, poorly fitted or top-dose-only effect, or another doubt; inactive = no such curve, though single readings can be large; an effect the other way counts as inactive or inconclusive. Potency is the fitted concentration of half-maximal effect.

SMILES	HT1080NT lethal	SW480 rerep	HT1080 IDH1KD tx	MCF10A rereplic	KB-3-1 cytotox	KB-V1 cytotox
O=C(CCCn1c(=S)[nH]c2ccc(Br)cc2c1=O)N1CCN(c2ccccn2)CC1	-19%	?	-1%	?	i	2.9µM*
CC1(C)C(=O)N(CC(=O)Nc2ccc(Cl)cc2)c2ccccc21	.	.	.	.	i	?
CC(C)Cc1nc2sc3c(=O)[nH]cnc3c2c2c1CCC2	-5%	-6%	-6%	6%	i	16µM*
N#CC1=C(N)C2=CCCC[C@H]2[C@H](c2ccccc2)C1(C#N)C#N	?	4%	?	?	i	?
CC(C)NCC(O)COC1CCC(C(C)(C)C)CC1 (stereo not given)	-30%	?	?	24%	23µM*	?
Cc1cc(C)cc(NC(=O)Nc2c[nH]c(=O)[nH]c2=O)c1	.	.	.	.	i	i
N#C/C(=C/c1ccc(Sc2nc3ccccc3[nH]2)o1)c1cccc(F)c1	?	?	?	28%	i	7.3µM*
C=Cc1ccc(Cn2c(=O)cc(C)c3c(C)nn(C)c32)cc1	.	.	.	.	?	i
COC(=O)C1=C(C)N(CCc2ccccc2)C(=O)C1(NS(=O)(=O)c1ccc(NC(C)=O)cc1)C(F)(F)F (stereo not given)	10µM*	3.3µM*	6.3µM*	15µM*	i	i
CC(NC(=O)CSc1nnc(COc2ccccc2)o1)c1ccccc1 (stereo not given)	5%	3%	14%	14%	i	i
COc1ccc2oc(C(=O)OCC(=O)N3C(C)CCCC3C)c(C)c2c1 (stereo not given)	-6%	3%	-4%	11%	i	i
CC1CC(=O)C(C(C2=C(O)CC(C)CC2=O)c2ccccc2)=C(O)C1 (stereo not given)	2%	-10%	-1%	-1%	i	i
O=C(Nc1ccc(Cl)cc1C(=O)NCCN1CCOCC1)c1ccc(Cl)cc1Cl	-10%	0%	-6%	1%	i	4.6µM*
CCC(C)c1ccc(NC(=S)NCc2ccccc2OC)cc1 (stereo not given)	-27%	11%	-20%	18µM*	i	?
Cc1ccc(C)c(NC(=O)N2CCN(c3nnc(C)c4c(C)n(-c5ccccc5)nc34)CC2)c1	.	.	.	.	i	i
CCOc1ccc(C(=O)CCC(=O)N2CCN(c3ccc(O)cc3)CC2)cc1	-15%	?	?	14%	i	i
CCC(C)NC(=O)CCn1c(=O)c2cccn2c2ccc(F)cc21 (stereo not given)	11%	-5%	21%	0%	i	i
N#Cc1ccc(C(=O)NC(=S)N2CCOCC2)cc1	1%	4%	1%	0%	i	i
COc1ccccc1N1CCN(c2nc3c(S(=O)(=O)c4ccc(C)c(C)c4)nnn3c3ccc(Cl)cc23)CC1	.	.	.	.	i	i
CC1(C)CC(=O)C=C(NCc2ccccc2)C1	1%	2%	0%	-29%	i	i
Cc1nc2ncccn2c1-c1csc(NCc2ccco2)n1	-11%	-17%	-1%	21%	?	16µM*
Cc1cc2c(cc1C)N(C(=O)CCl)CCN2C(=O)CCl	?	3.7µM*	?	4.6µM*	15µM*	7.3µM*
CCOC(=O)C(C)C(C)=O (stereo not given)	?	23%	58µM*	9%	?	?
C=CCn1c(=S)[nH]c2scc(-c3ccc(C)o3)c2c1=O	13µM*	?	16µM*	16µM*	i	i
COc1ccc2c(c1)OC[C@H]1[C@H]2N2C(=O)c3cc(OC)c(OC)cc3NC(=O)[C@@]2(C)[C@H]1c1ccccc1	?	21µM*	?	18µM*	i	?
SMILES	HT1080NT lethal	SW480 rerep	HT1080 IDH1KD tx	MCF10A rereplic	KB-3-1 cytotox	KB-V1 cytotox
Cc1noc(C)c1C(=O)OCC(=O)Nc1cccc(S(=O)(=O)N(C)C)c1	-1%	2%	-3%	4%	i	i
COc1cccc(CNc2ccc(S(=O)(=O)N3CCCC3)cn2)c1	2%	0%	-7%	3%	i	i
O=C(Nc1ccc(F)c(S(=O)(=O)N2CCOCC2)c1)C1CCCCC1	8%	-1%	11%	11%	i	18µM*
O=C(Nc1cccc(OC(F)(F)F)c1)[C@@H]1O[C@H](CO)[C@H](O)[C@H](O)[C@H]1O	11%	.	3%	.	i	i
CCOC(=O)/C(Sc1nc(-c2ccccc2)cc(-c2ccccc2)c1C#N)=C(\C)O	11%	12µM*	10%	3.7µM*	i	i
COc1ccc(-n2c(=O)c3c4c(sc3n(Cc3ccc(C(C)(C)C)cc3)c2=O)CCC4)c(OC)c1	.	.	.	.	i	i
NC(=O)C1c2ccccc2CCc2ccccc21	.	4%	.	10%	.	.
Cc1cccc(-c2c3c(=O)n(C)c(=O)n(C)c3cn2C2CCCCC2)c1	-12%	4%	-1%	?	i	16µM*
O=C(/C=C/c1ccc(F)cc1)c1ccccc1Br	-18%	.	?	?	23µM*	?
O=C(CN1C(=O)CCSc2ccccc21)Nc1ccc2c(c1)OCCO2	5%	-3%	-23%	-6%	i	13µM*
O=S(=O)(c1cnc(Cl)c(Br)c1)N1CCc2ccccc21	21µM*	?	?	?	i	i
Cc1ccc(C2=NN(S(C)(=O)=O)C(c3ccc4c(c3)OCO4)C2)cc1 (stereo not given)	2%	3%	2%	11%	i	?
O=C1CCCc2[nH]c3cccc(/C(=C/c4ccccc4)c4ccccc4)c3c21	-17%	-8%	-7%	?	i	?
CC(C)c1nc(SCC(=O)Nc2nc3c(s2)CCCC3)c2ccccc2n1	?	?	11µM*	?	i	15µM*
O=C(N/N=C/c1ccc([N+](=O)[O-])o1)c1sc2ccccc2c1Cl	-24%	14%	?	?	?	?
Cc1c(C(=O)N2CCC(C)CC2)sc2ncnc(N3CCN(c4ccccc4)CC3)c12	-1%	-6%	-4%	8%	i	4.6µM*
CN(CCO)c1cc(Sc2nc3ccccc3s2)c2nonc2c1[N+](=O)[O-]	6.3µM*	13%	5µM*	?	?	i
